The list is not random: actives were taken first. Their share in the collection is about 21%.
Pf growth 48h – inhibits P. falciparum growth in the first generation, 48 h; P. falciparum luciferase growth in erythrocytes, 48 h; Potency, µM (top dose mostly 28.7 µM), most hits filed as inhibitors; 5.9% of 310,000 active
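In quantitative HTS format, infected erythrocytes bearing luciferase-reporter parasites were treated for a single generation at 37 C. Luminescence after adding detection reagent served as the growth measure.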
AMA1-RON2 inh – inhibitors of Plasmodium falciparum AMA1-RON2 interaction; Potency, µM (highest dose often 58.2 µM), hits mostly inhibitors; 0.2% of 360,000 active; AID 720542; AlphaScreen AMA1-biotinylated RON2 peptide binding; note: nearly all actives have a fitted effect of over 45% in size
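AMA1 (3D7) with his tag at 25 nM final met compounds first, then biotinylated RON2 peptide at 25 nM; detection used donor plus acceptor beads, 10 µg/mL apiece, read by AlphaScreen after 30 min at room temperature.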
HCV inhibitor – HCV inhibition. 3.4% of 340,000 active. Huh7.5.1 HCVcc-Cre infection, luciferase reporter, 44 h. AID 651820. Potency, µM (doses to about 41.8 µM), most hits filed as inhibitors
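HCVcc-Cre virus at an moi near 0.5 was added right after compound to cells cultured 4 h from seeding (1,000 cells/well). Luciferase activity was determined 44 h later, 15 min after substrate addition at RT.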
Shiga inhibitor – Shiga toxin inhibition; Vero cells, Shiga toxin protein synthesis inhibition reporter; inhibition, % at 38.7 µM; 9.2% of 290,000 active; in the data active = inhibition mostly above about 28%, no sharp cut-off; inactive = mostly below about 43%
CHX counter – counter-screen for Shiga toxin inhibitors: cycloheximide protein synthesis inhibition; cell reporter, cycloheximide protein synthesis inhibition counterscreen; max response, %; 12% of 300,000 active; AID 2314; in the data active = max response mostly above about 13%, no sharp cut-off; inactive = mostly below about 14%; note: read at 38.3 µM for the half of the compounds with a filed dose
Pf growth 96h – inhibits malaria parasite growth, 96 h | AID 504834 | P. falciparum luciferase reporter growth, 96 h | Potency, µM (titrated, usually from 28.7 µM), hits mostly inhibitors | 6.9% of 320,000 active
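Plates of compound plus infected erythrocytes (2% hematocrit, 0.05% parasitemia final) incubate 96 hours, 37 C, 5% CO2. Detection reagent added; reduced luminescence from the parasites' luciferase reporter flags inhibition.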
Each line names hits and unclear results; the compound was inactive in the other large screens. Unless noted, calls come from the whole dose curve; as a rule, active = well fitted curve in the direction sought with a large enough effect; inconclusive = small, poorly fitted or top-dose-only effect, or another doubt; inactive = no such curve, though single readings can be large; an effect the other way counts as inactive or inconclusive.

F[Si-2](F)(F)(F)(F)F	none (no result: AMA1-RON2 inh, HCV inhibitor, Shiga inhibitor, CHX counter)
O=C(NC1CCCC1)C(=O)N(Cc1cccnc1)C(C(=O)NCC1CCCO1)c1ccco1 (centres undefined)	none
Cc1ccc(C(=O)N2CCN(c3cccc(C)c3C)CC2)cc1S(=O)(=O)N1CCOCC1	Pf growth 48h inconclusive, Pf growth 96h inconclusive (no result: Shiga inhibitor, CHX counter)
COc1cc([N+](=O)[O-])ccc1NC(=O)CCS(=O)(=O)c1ccc2c(c1)n(C)c(=O)c(=O)n2C	Pf growth 96h inconclusive
CCCC(=O)N1CCCC(c2cc(C(=O)NCc3ccccc3)no2)C1 (centres undefined)	none (no result: Pf growth 48h, HCV inhibitor, Shiga inhibitor, CHX counter, Pf growth 96h)
CN(C(=O)Nc1ccccc1)C1CCCc2ccccc21 (centres undefined)	Shiga inhibitor 71.5, CHX counter 19.3, Pf growth 96h inconclusive
CSc1nnc(-c2ccc(NC(N)=S)cc2)o1	CHX counter 14
Clc1ccccc1Cc1noc(CN2CCCCC2CCc2ccccn2)n1 (centres undefined)	Pf growth 48h inconclusive
CCCS(=O)(=O)NC(=O)C1(C)CCN(C(=O)c2ccccc2OC(C)=O)C1 (centres undefined)	none (no result: Pf growth 48h, HCV inhibitor, Shiga inhibitor, CHX counter, Pf growth 96h)
O=S(=O)(Nc1ccc(-c2nc3cccnc3s2)cc1)c1ccccc1F	Shiga inhibitor 92, CHX counter 50
O=C(CC(=O)c1cccs1)c1ccncc1	none (no result: Pf growth 48h, Shiga inhibitor, CHX counter, Pf growth 96h)
O=c1cc(COc2ccc(Cl)c(Cl)c2)nc2sccn12	CHX counter 20
CCCc1cc(=O)oc2c(C)c(OCC(=O)Nc3ccc(CN4CCOCC4)cc3)ccc12	Pf growth 48h inconclusive, HCV inhibitor inconclusive, Pf growth 96h 4.1µM
O=C(NCc1ccccc1)C1CC(=O)N(C2CCCCC2)C1 (centres undefined)	none
COc1ccccc1-c1cn[nH]c1-c1ccc(OCc2ccccc2F)cc1O	Pf growth 48h 7.4µM, Pf growth 96h 3.7µM
N#Cc1ccc(/C=N/NC(=S)Nc2ccc(S(=O)(=O)N3CCOCC3)cc2)cc1	Pf growth 48h inconclusive, Pf growth 96h inconclusive
O=C(COc1ccc(Cl)cc1)NNC(=O)c1ccccc1C(=O)O	Pf growth 96h inconclusive
Cc1noc(C)c1C(=O)Nc1cccnc1	none (no result: Pf growth 96h)
O=c1oc(-c2cccs2)nc2scc(-c3cccs3)c12	CHX counter 14 (no result: Pf growth 96h)
COc1ccc(N(CCCN2C(=O)c3cccc4cccc(c34)C2=O)C(=O)c2cccnc2)cc1	Pf growth 48h inconclusive, AMA1-RON2 inh inconclusive, HCV inhibitor inconclusive
CC(=O)Nc1ccc2nc(NC(=O)c3cccnc3)sc2c1	Shiga inhibitor 46, CHX counter 27
COC(=O)C1=CN(c2ccc(OC)cc2OC)C(N)=C(C#N)C1c1cccc([N+](=O)[O-])c1 (centres undefined)	none (no result: Pf growth 48h, HCV inhibitor, Shiga inhibitor, CHX counter, Pf growth 96h)
Cc1ccc(C)c(C(=O)CSc2nnc(C)s2)c1	none
CCOc1ccc(C(C)(C)C)cc1S(=O)(=O)N1CC(C)OC(C)C1 (centres undefined)	Pf growth 48h 12µM (no result: Pf growth 96h)
c1ccc2sc(NC3=NCN(Cc4ccc5c(c4)OCO5)CN3)nc2c1	none
CCN(CC)Cc1nc2c(c(=O)[nH]1)C1(CCCC1)Cc1ccccc1-2	Pf growth 48h inconclusive, HCV inhibitor inconclusive, Pf growth 96h 11.7µM
CCc1nnc(N/N=C/c2ccc(N3CCC(C)CC3)c([N+](=O)[O-])c2)n1N	Pf growth 48h inconclusive, AMA1-RON2 inh inconclusive, HCV inhibitor inconclusive
CC(=O)Nc1cccc(-c2nc3ccc(NC(C)=O)cc3[nH]2)c1	Pf growth 96h inconclusive
CCC(CC)NC(=O)c1oc2ccccc2c1COc1ccccc1	Pf growth 48h 6.6µM, HCV inhibitor inconclusive, CHX counter 8.4, Pf growth 96h 4.1µM
OC[C@@H]1OC(O)[C@@H](O)[C@H](O)[C@@H]1O (some centres undefined)	none (no result: Pf growth 48h, AMA1-RON2 inh, HCV inhibitor, Pf growth 96h)
COc1ccccc1CCNC(=O)NC1CCCCC1	CHX counter 18
O=C(Nc1ccc(Oc2ccccc2)cc1)c1ccc2sc([C@H]3C[C@H](O)[C@@H](CO)O3)nc2c1	none (no result: Pf growth 48h, HCV inhibitor, Shiga inhibitor, CHX counter, Pf growth 96h)
CCOC(=O)C1CCCN(C(=O)c2cc3ccccc3oc2=O)C1 (centres undefined)	none
CCN1C(=O)N/C(=C/c2cc(C)n(Cc3ccccc3)c2C)C1=O	Pf growth 48h inconclusive, HCV inhibitor 10µM, Shiga inhibitor 37, CHX counter 27, Pf growth 96h inconclusive
Nc1nc(SCc2ccc(Br)cc2)n[nH]1	Shiga inhibitor 53, CHX counter 27
COc1ccccc1CN(Cc1nc2ccccc2c(=O)[nH]1)S(=O)(=O)c1ccc(C)cc1	Pf growth 48h 5.9µM (no result: Pf growth 96h)
CCC1CC=CC2C1C(=O)N(Cc1ccccc1)C2c1cc(C)ccc1F (centres undefined)	none (no result: Pf growth 48h, AMA1-RON2 inh, HCV inhibitor, Pf growth 96h)
COc1cc2c3nc4n(c(=O)c3n(CC(=O)NCC3CCCO3)c2cc1OC)CCS4 (centres undefined)	none
CCOC(=O)c1ccc(N2C(=O)C3CCOc4ccccc4C32)cc1 (centres undefined)	Pf growth 48h inconclusive, Pf growth 96h inconclusive (no result: Shiga inhibitor, CHX counter)
CC(C)[C@H](NC(=O)c1cccc(S(=O)(=O)N2CCCC2)c1)c1nc2ccccc2[nH]1	Pf growth 48h inconclusive
O=C(CCc1ccccc1)c1c(O)cc(O)cc1O	CHX counter active
COC(=O)c1cc(OC)c(OC)cc1NC(=O)CCc1ccc(C)o1	Pf growth 48h 10µM, HCV inhibitor inconclusive
O/N=C/c1ccc(OCc2ccccc2)c(Br)c1	Shiga inhibitor 66, CHX counter 40
CCOC(=O)Nc1sc2c(c1C(=O)OCC)CCC2	none (no result: Pf growth 48h, Pf growth 96h)
CCN1c2ccccc2-c2nc3ccccc3n2C1c1ccco1 (centres undefined)	Pf growth 48h 12µM, Pf growth 96h 4.7µM
O=C(O)c1ccc(N/N=C/C=C/c2ccccc2)cc1	Shiga inhibitor 55, CHX counter 42
O=C(NCc1cccnc1)c1noc2c1CCCCC2	none
CCn1c(O)c(C=Nc2ccccc2)sc1=O	none
COc1ccccc1N1CCN(C2CCCN(C(=O)CCc3c(C)noc3C)C2)CC1 (centres undefined)	none
CCOc1cc(C(=O)N(C)CC(=O)Nc2cccc(F)c2)ccc1OCC(=O)N1CCCCC1	Pf growth 48h inconclusive, Pf growth 96h inconclusive (no result: Shiga inhibitor, CHX counter)
O=C(COc1ccc(C(=O)NCC2CCCO2)cc1)Nc1cccc(C(F)(F)F)c1 (centres undefined)	Pf growth 48h inconclusive, HCV inhibitor inconclusive, Pf growth 96h inconclusive (no result: Shiga inhibitor, CHX counter)
Cc1ccccc1NC(=O)CSc1nc2c(c(=O)n(C)c(=O)n2C)n1C	none
COCCNC(=O)/C(C#N)=C/c1c(N2CCN(c3ccc(OC)cc3)CC2)nc2c(C)cccn2c1=O	Pf growth 96h inconclusive (no result: Pf growth 48h)
